# In all, about 81,000 sequences were measured (“one-hybrid fitness for binding NBS DNA”: median about -0.1, highest 2% from about 0.36 on). What follows is part of a selection rich in the highest values, with near analogues and random picks from the rest.
# B1: Caulobacter ParB omega fusion; a variant is named by its letters at X, in order, B8GW30 (parent)
# chain: MESVVVGEPGMSEGRRGLGRGLSALLGEVDAAPAQAPGEQLGGSREAPIEILQRNPDQPRRTFREEDLEDLSNSIREKGVLQPILVRPSPDTAGEYQIVAGERAWRAAQRAGLKTVPIMVRELDDLAVLEIGIIENVQRADLNVLEEALSYKVLMEKFERTQENIAQTIGKSXSHVANXMRLLXLPDEVQSYLVSGELTAXHARAIAAAADPVALAKQIIEGGLSVRETEALARKAPNLSAGKSKGGRPPRVKDTDTQALESDLSSVLGLDVSIDHRGSTGTLTITYATLEQLDDLCNRLTRGI
# Variants of: B1
# Assay: one-hybrid fitness for binding NBS DNA (the Noc-binding site; scaled: cognate 1, non-cognate 0); higher = stronger binding
# Conditions: with NBS DNA site
# In short: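 Fitness here means the log change in variant-to-wild-type read ratio between plasmids sequenced before and after selection. That scale was set so cognate equals 1 and non-cognate equals 0. The selection was a bacterial one-hybrid screen of Caulobacter ParB libraries, four specificity codons randomised, in E. coli USO carrying a HIS3 reporter with the site 19 bp from the promoter, grown 48 hours at 37°C on M9-minus-histidine with 0.1 mM IPTG and 5 mM 3-AT.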
row,Variant,one-hybrid fitness for binding NBS DNA
1,RVHY,≤ 0.2
2,RVHN,≤ 0.2
3,RVAT,0.383
4,RVHP,≤ 0.2
5,RVHH,≤ 0.2
6,RVFT,0.271
7,RVHR,0.484
8,RVHD,≤ 0.2
9,RVAS,0.358
10,RVHS,0.461
11,RVHT,0.487
12,RVHM,≤ 0.2
13,GNNW,≤ 0.2
14,HSLW,≤ 0.2
15,SLMG,≤ 0.2
16,ACAR,≤ 0.2
17,KRNK,≤ 0.2
18,SCKG,≤ 0.2
19,SRHE,≤ 0.2
20,IGMS,≤ 0.2
21,LVKR,≤ 0.2
22,RVPT,≤ 0.2
23,RVQT,0.438
24,RVQP,≤ 0.2

row,Variant,one-hybrid fitness for binding NBS DNA
1,RVQD,≤ 0.2
2,RVRT,0.631
3,RVYT,0.357
4,QQQI,≤ 0.2
5,DRRL,≤ 0.2
6,MTMS,≤ 0.2
7,RRCH,0.382
8,RRCG,0.296
9,RRCS,0.642
10,RRCD,≤ 0.2
11,RRCP,≤ 0.2
12,RRCN,0.248
13,SSEH,≤ 0.2
14,RSQS,0.433
15,RKQD,≤ 0.2
16,RHQN,≤ 0.2
17,RKQS,0.543
18,RHQS,0.455
19,RHQH,≤ 0.2
20,RTQS,0.459
21,RTQD,≤ 0.2
22,RTQH,≤ 0.2
23,RSQD,≤ 0.2
24,RKQN,≤ 0.2

row,Variant,one-hybrid fitness for binding NBS DNA
1,RSQN,≤ 0.2
2,YQLE,≤ 0.2
3,WLLP,≤ 0.2
4,PIRG,≤ 0.2
5,RLRW,≤ 0.2
6,TAYQ,≤ 0.2
7,ARIK,≤ 0.2
8,ACVN,≤ 0.2
9,VRHN,≤ 0.2
10,IRAF,≤ 0.2
11,KMGK,≤ 0.2
12,VQSE,≤ 0.2
13,DNKI,≤ 0.2
14,DLTY,≤ 0.2
15,WNVE,≤ 0.2
16,RAQS,0.416
17,RMQN,≤ 0.2
18,RLQP,≤ 0.2
19,RLQH,≤ 0.2
20,RPQS,≤ 0.2
21,RMQS,0.409
22,RAQN,≤ 0.2
23,RCQS,0.474
24,RMQH,≤ 0.2

row,Variant,one-hybrid fitness for binding NBS DNA
1,RLQS,0.382
2,RDQS,≤ 0.2
3,RAQD,≤ 0.2
4,PCVC,≤ 0.2
5,NLCG,≤ 0.2
6,TPCN,≤ 0.2
7,RCCC,≤ 0.2
8,VASN,≤ 0.2
9,HSTM,≤ 0.2
10,SDNA,≤ 0.2
11,FLCR,≤ 0.2
12,WDPR,≤ 0.2
13,GLGG,≤ 0.2
14,RPGR,≤ 0.2
15,RSGR,0.459
16,RSGH,≤ 0.2
17,RFGR,0.23
18,RCGR,0.523
19,RSGP,≤ 0.2
20,HRAM,≤ 0.2
21,FIVS,≤ 0.2
22,DFTV,≤ 0.2
23,TCKT,≤ 0.2
24,TCRT,≤ 0.2

row,Variant,one-hybrid fitness for binding NBS DNA
1,TRDT,≤ 0.2
2,TRRN,≤ 0.2
3,TRKT,0.578
4,TRRS,0.38
5,TRRT,0.526
6,TRYT,0.334
7,TCNT,≤ 0.2
8,TRYS,≤ 0.2
9,TRVT,≤ 0.2
10,TRNT,0.459
11,PANE,≤ 0.2
12,KSQQ,≤ 0.2
13,NCPT,≤ 0.2
14,FMKS,≤ 0.2
15,QNLL,≤ 0.2
16,SKPR,≤ 0.2
17,CSPY,≤ 0.2
18,QVAP,≤ 0.2
19,QRFR,0.865
20,DRAR,≤ 0.2
21,NRAR,≤ 0.2
22,QRFF,≤ 0.2
23,QRAR,1.01
24,IFSI,≤ 0.2

row,Variant,one-hybrid fitness for binding NBS DNA
1,RYTI,≤ 0.2
2,HQWA,≤ 0.2
3,NIMG,≤ 0.2
4,QKQT,0.578
5,QPQT,≤ 0.2
6,QTQC,0.239
7,QTQT,0.577
8,QSQT,0.411
9,QAQT,0.364
10,QTQG,≤ 0.2
11,QKQC,≤ 0.2
12,QKQF,≤ 0.2
13,QHQT,0.363
14,QDQT,≤ 0.2
15,QCQT,0.526
16,FPTH,≤ 0.2
17,SIGR,≤ 0.2
18,LNNM,≤ 0.2
19,TFLV,≤ 0.2
20,QLGE,≤ 0.2
21,CTTF,≤ 0.2
22,YCLC,≤ 0.2
23,SKES,≤ 0.2
24,QLQN,≤ 0.2

row,Variant,one-hybrid fitness for binding NBS DNA
1,QLQT,0.37
2,QLQP,≤ 0.2
3,MYYS,≤ 0.2
4,HTKF,≤ 0.2
5,FQTK,≤ 0.2
6,QCKM,0.464
7,QTKM,0.563
8,QAKM,0.392
9,QAYM,≤ 0.2
10,QRVM,0.265
11,QAVM,≤ 0.2
12,QTWM,≤ 0.2
13,QPKM,≤ 0.2
14,QTVM,≤ 0.2
15,QIKM,0.249
16,QRKM,0.557
17,QSKM,0.362
18,WLRR,≤ 0.2
19,NYAI,≤ 0.2
20,IRSK,≤ 0.2
21,DSWA,≤ 0.2
22,ITVR,≤ 0.2
23,GKRG,≤ 0.2
24,QMVM,≤ 0.2

row,Variant,one-hybrid fitness for binding NBS DNA
1,QHVM,≤ 0.2
2,QHNM,≤ 0.2
3,QKPM,≤ 0.2
4,QMQM,≤ 0.2
5,QKKM,0.409
6,QHKM,0.379
7,QKVM,0.273
8,QMKM,0.416
9,GAKC,≤ 0.2
10,KIRV,≤ 0.2
11,QELA,≤ 0.2
12,RQLA,≤ 0.2
13,DCST,≤ 0.2
14,RCST,0.531
15,RDST,≤ 0.2
16,RSST,0.426
17,RPST,≤ 0.2
18,RISP,≤ 0.2
19,RHSQ,≤ 0.2
20,RFST,0.217
21,RWST,≤ 0.2
22,RISH,≤ 0.2
23,RHST,0.435
24,RIST,0.398

row,Variant,one-hybrid fitness for binding NBS DNA
1,RHSF,≤ 0.2
2,KFSS,≤ 0.2
3,KFVF,≤ 0.2
4,LRQC,≤ 0.2
5,DWDT,≤ 0.2
6,RAIT,0.22
7,RASG,≤ 0.2
8,RAST,0.405
9,WCGS,≤ 0.2
10,WSGA,≤ 0.2
11,LRTY,≤ 0.2
12,RPRS,≤ 0.2
13,RCRD,≤ 0.2
14,RCRS,0.661
15,RSYS,0.409
16,RCYS,0.521
17,RLRH,0.322
18,RLRS,0.541
19,RSIS,0.203
20,RCDS,≤ 0.2
21,RSPS,≤ 0.2
22,RCIS,0.281
23,RLYS,0.34
24,PGSA,≤ 0.2

row,Variant,one-hybrid fitness for binding NBS DNA
1,INQF,≤ 0.2
2,RCMW,≤ 0.2
3,QPWY,≤ 0.2
4,PDHS,≤ 0.2
5,CDSD,≤ 0.2
6,TLGI,≤ 0.2
7,NQER,≤ 0.2
8,HRCR,≤ 0.2
9,DVPR,≤ 0.2
10,LVEQ,≤ 0.2
11,RSRN,≤ 0.2
12,RMRS,0.642
13,RFYS,≤ 0.2
14,RMYS,0.361
15,RFRS,0.446
16,RMRN,0.25
17,RFIS,≤ 0.2
18,RSRD,≤ 0.2
19,RSRS,0.593
20,GATS,≤ 0.2
21,FYHG,≤ 0.2
22,RQDG,≤ 0.2
23,PLRC,≤ 0.2
24,MYHV,≤ 0.2

row,Variant,one-hybrid fitness for binding NBS DNA
1,MNMN,≤ 0.2
2,NSER,≤ 0.2
3,IPMG,≤ 0.2
4,MNVG,≤ 0.2
5,YLLC,≤ 0.2
6,QMFR,0.431
7,QMAP,≤ 0.2
8,QMFS,0.251
9,QMAN,≤ 0.2
10,QMFD,≤ 0.2
11,QMAR,0.602
12,KGLV,≤ 0.2
13,WVEH,≤ 0.2
14,QVVS,≤ 0.2
15,VVYG,≤ 0.2
16,QRRL,0.364
17,QRNC,0.44
18,NRRH,≤ 0.2
19,QRDP,≤ 0.2
20,QRDC,0.227
21,QRDN,≤ 0.2
22,QRRH,0.779
23,QRDD,≤ 0.2
24,QRNN,0.459

row,Variant,one-hybrid fitness for binding NBS DNA
1,QCNN,0.208
2,QRDH,0.381
3,QCNC,≤ 0.2
4,WYLT,≤ 0.2
5,RDFR,≤ 0.2
6,EMRY,≤ 0.2
7,KWVR,≤ 0.2
8,YLCS,≤ 0.2
9,TWCL,≤ 0.2
10,SYCN,≤ 0.2
11,IVKG,≤ 0.2
12,CWPS,≤ 0.2
13,QRNQ,0.439
14,QCNM,0.224
15,QREH,0.258
16,QRNM,0.461
17,QRDQ,0.215
18,QSNQ,≤ 0.2
19,QRDM,≤ 0.2
20,QRNP,0.308
21,QRYH,0.486
22,QRND,0.306
23,QRWH,0.301
24,QRNH,0.598

row,Variant,one-hybrid fitness for binding NBS DNA
1,KICK,≤ 0.2
2,QEKS,≤ 0.2
3,LWPC,≤ 0.2
4,QDAY,≤ 0.2
5,RGRV,≤ 0.2
6,KRKD,≤ 0.2
7,KRKP,≤ 0.2
8,KRKS,0.536
9,KRKN,0.272
10,KRYY,≤ 0.2
11,KRKM,0.253
12,KRVS,0.395
13,KRVY,≤ 0.2
14,KRVH,≤ 0.2
15,KRKH,0.482
16,KRKY,0.368
17,KRVD,≤ 0.2
18,AKVL,≤ 0.2

# From a collection of fitness landscapes (doi:10.1016/j.celrep.2020.107928)
